The panel holds about 83,000 compounds, 20% with a hit somewhere; the sample as a whole holds those more often.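 A percent growth of 40 corresponds to 60% growth inhibition; 0 means no net growth; -100 means all cells died. Active threshold: below 10.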 Active and inactive are the calls of the source.
Experiments:
Assay in all cases: NCI-60 one-dose screen, 48 h (100 = growth as untreated, 0 = no growth, -100 = all killed)
Conditions in all cases: 10 µM unless noted
DU-145 prostate = system: DU-145 prostate
K-562 leukemia = system: K-562 leukemia
MALME-3M melanoma = system: MALME-3M melanoma
MDA-MB-231 breast = system: MDA-MB-231 breast
RXF 393 renal = system: RXF 393 renal
SF-268 CNS = system: SF-268 CNS
SF-295 CNS = system: SF-295 CNS
SF-539 CNS = system: SF-539 CNS
UACC-257 melanoma = system: UACC-257 melanoma
M14 melanoma = system: M14 melanoma

Measured: growth

COc1cc(Cn2cc(F)c(=O)[nH]c2=O)cc(OC)c1
inactive: DU-145 prostate 114% [50 µM] | K-562 leukemia 95.6% [50 µM] | MALME-3M melanoma 108% [50 µM] | MDA-MB-231 breast 95.7% [50 µM] | RXF 393 renal 99.5% [50 µM] | SF-268 CNS 96.1% [50 µM] | SF-295 CNS 101% [50 µM] | SF-539 CNS 101% [50 µM] | UACC-257 melanoma 110% [50 µM] | M14 melanoma 100% [50 µM]

CC(C)(C)CC(C)(C)N(CSc1ccc(Cl)cc1)CSc1ccc(Cl)cc1
inactive: DU-145 prostate 73.8% | K-562 leukemia 34.8% | MALME-3M melanoma 82.1% | RXF 393 renal 66.2% | SF-268 CNS 31.5% | SF-295 CNS 27.2% | UACC-257 melanoma 63% | M14 melanoma 48.3%
active: MDA-MB-231 breast 0.954% | SF-539 CNS 6.24%

COc1ccc(Sc2ccc3[nH]c(=O)nc(N)c3c2)cc1
inactive: DU-145 prostate 108% | K-562 leukemia 100% | MALME-3M melanoma 102% | MDA-MB-231 breast 91.5% | RXF 393 renal 101% | SF-268 CNS 107% | SF-295 CNS 106% | SF-539 CNS 105% | UACC-257 melanoma 92% | M14 melanoma 105%

COC(=O)c1c2c(c(C)[n+]([O-])c1C)C(=O)C(NCc1ccc(O)cc1)=CC2=O
active: DU-145 prostate -69.2% | K-562 leukemia 6.74% | MALME-3M melanoma -98.5% | MDA-MB-231 breast -10.3% | RXF 393 renal -4.53% | SF-268 CNS -9.31% | SF-295 CNS -9.04% | SF-539 CNS -59.7% | UACC-257 melanoma -62.4% | M14 melanoma -76.5%

O=C(CCc1nnc2sc(/C=C\c3ccccc3)nn12)c1nc2ccccc2[nH]1
active: K-562 leukemia 2.17%
inactive: DU-145 prostate 98% | MALME-3M melanoma 93.8% | MDA-MB-231 breast 83% | RXF 393 renal 108% | SF-268 CNS 107% | SF-295 CNS 83.8% | SF-539 CNS 65.9% | UACC-257 melanoma 94.9% | M14 melanoma 90.7%

COc1nc2c(cc1S(=O)(=O)c1ccccc1)CCc1c-2cnn1-c1ccccc1Cl
inactive: DU-145 prostate 90.8% | K-562 leukemia 54.3% | MALME-3M melanoma 97.4% | MDA-MB-231 breast 70.2% | RXF 393 renal 52.6% | SF-268 CNS 74.1% | SF-295 CNS 63% | SF-539 CNS 60.5% | UACC-257 melanoma 72.6% | M14 melanoma 68.9%

O=S(=O)(Nc1ccccc1Cl)c1ccc(-c2cnc(C3CC3)o2)cc1
active: RXF 393 renal -27% | SF-539 CNS -22.7%
inactive: DU-145 prostate 13.5% | K-562 leukemia 20.1% | MALME-3M melanoma 47.3% | MDA-MB-231 breast 34.8% | SF-268 CNS 53.5% | SF-295 CNS 12.2% | UACC-257 melanoma 69.4% | M14 melanoma 19%

COc1ccc(/C=C(\C#N)c2cc3ccccc3n2C)cc1
inactive: MALME-3M melanoma 60.8% | MDA-MB-231 breast 31% | SF-268 CNS 47.5% | UACC-257 melanoma 72.6%
active: DU-145 prostate 2.99% | K-562 leukemia 7.26% | RXF 393 renal -6.28% | SF-295 CNS 9.9% | SF-539 CNS -15.9% | M14 melanoma 6.61%

CCCCC(CCCC)(S(=O)(=O)CC)S(=O)(=O)CC
inactive: DU-145 prostate 107% | K-562 leukemia 101% | MALME-3M melanoma 99.8% | MDA-MB-231 breast 119% | RXF 393 renal 98.9% | SF-268 CNS 109% | SF-295 CNS 100% | SF-539 CNS 101% | UACC-257 melanoma 101% | M14 melanoma 101%

O=C(CCc1nnc2sc(-c3ccccc3)nn12)c1nc2ccccc2[nH]1
active: K-562 leukemia 5.84%
inactive: DU-145 prostate 106% | MALME-3M melanoma 93.7% | MDA-MB-231 breast 97.2% | RXF 393 renal 107% | SF-268 CNS 116% | SF-295 CNS 77.1% | SF-539 CNS 78.9% | UACC-257 melanoma 100% | M14 melanoma 96.3%

COc1ccc(-c2csc3c2-n2cccc2C3=O)cc1O
inactive: MALME-3M melanoma 66.2% | MDA-MB-231 breast 13.2% | RXF 393 renal 31.3% | SF-268 CNS 13% | SF-539 CNS 15.6% | UACC-257 melanoma 43.8%
active: DU-145 prostate -23.5% | K-562 leukemia 5.65% | SF-295 CNS -31.7% | M14 melanoma -18.5%

CCCN1CCN(c2ccc3nc(-c4ccc5nc(-c6ccc(C(F)(F)F)cc6)[nH]c5c4)[nH]c3c2)CC1
inactive: UACC-257 melanoma 96.5%
active: DU-145 prostate -95.3% | K-562 leukemia -51.4% | MALME-3M melanoma -64.7% | MDA-MB-231 breast -86.9% | RXF 393 renal -70.4% | SF-268 CNS -70.2% | SF-295 CNS -58.4% | SF-539 CNS -94.6% | M14 melanoma -59%

CN1CCN(c2ccc3nc(-c4ccc5nc(-c6ccc(C(F)(F)F)cc6)[nH]c5c4)[nH]c3c2)CC1
inactive: DU-145 prostate 59.2% | MALME-3M melanoma 18% | MDA-MB-231 breast 82% | SF-268 CNS 70.8% | SF-295 CNS 50.9% | SF-539 CNS 47.2% | UACC-257 melanoma 87.2% | M14 melanoma 43.8%
active: K-562 leukemia -34.2% | RXF 393 renal -14.3%

COc1ccc(OC)c(C2C(C#N)=C(N)Oc3cc(O)ccc32)c1 (stereo not given)
inactive: DU-145 prostate 107% | K-562 leukemia 83.4% | MALME-3M melanoma 85.9% | MDA-MB-231 breast 99% | RXF 393 renal 92.1% | SF-268 CNS 98.2% | SF-295 CNS 83.3% | SF-539 CNS 104% | UACC-257 melanoma 99.9% | M14 melanoma 100%

CCCCc1ccc(NC(=O)C(F)(F)F)cc1
inactive: DU-145 prostate 100% | K-562 leukemia 85.8% | MALME-3M melanoma 140% | MDA-MB-231 breast 99.8% | RXF 393 renal 93.4% | SF-268 CNS 83.9% | SF-295 CNS 105% | SF-539 CNS 100% | UACC-257 melanoma 110% | M14 melanoma 105%

CCN1C(=O)C2(Nc3ccccc3S2)c2cc(C)ccc21 (stereo not given)
inactive: DU-145 prostate 101% | K-562 leukemia 108% | MALME-3M melanoma 84.1% | MDA-MB-231 breast 105% | RXF 393 renal 93.7% | SF-268 CNS 98.2% | SF-295 CNS 101% | SF-539 CNS 94.4% | UACC-257 melanoma 101% | M14 melanoma 92.6%

Cc1nc2cc(Nc3nc(Nc4ccc(F)cc4)nc(-c4cccs4)n3)ccc2n1Cc1ccccc1
inactive: DU-145 prostate 75.2% | K-562 leukemia 43.1% | MALME-3M melanoma 77.6% | MDA-MB-231 breast 69.1% | RXF 393 renal 25.9% | SF-268 CNS 63.7% | SF-295 CNS 51.9% | SF-539 CNS 59.9% | UACC-257 melanoma 57.5% | M14 melanoma 53.1%

CCCC1=NNC(=O)C1
inactive: DU-145 prostate 125% | K-562 leukemia 100% | MALME-3M melanoma 101% | MDA-MB-231 breast 122% | RXF 393 renal 113% | SF-268 CNS 108% | SF-295 CNS 97.5% | SF-539 CNS 89.8% | UACC-257 melanoma 90.9% | M14 melanoma 104%

CN1CCN(C(=O)OCCOCCOC(=O)N2CCN(C)CC2)CC1
inactive: DU-145 prostate 111% | K-562 leukemia 106% | MALME-3M melanoma 133% | MDA-MB-231 breast 94.9% | RXF 393 renal 87.8% | SF-268 CNS 102% | SF-295 CNS 85.9% | SF-539 CNS 97.9% | UACC-257 melanoma 94.2% | M14 melanoma 103%

Cc1cc(Cl)c2c(Cl)ccc(Cl)c2n1
inactive: DU-145 prostate 112% | K-562 leukemia 97.6% | MALME-3M melanoma 105% | MDA-MB-231 breast 119% | RXF 393 renal 118% | SF-268 CNS 99.1% | SF-295 CNS 96.9% | SF-539 CNS 97.5% | UACC-257 melanoma 102% | M14 melanoma 101%

Cc1ccccc1-c1cc(-c2ccc(Br)s2)[nH]c(=O)c1C#N
inactive: DU-145 prostate 110% | K-562 leukemia 90.3% | MALME-3M melanoma 88.9% | MDA-MB-231 breast 100% | RXF 393 renal 106% | SF-268 CNS 104% | SF-295 CNS 95.1% | SF-539 CNS 112% | UACC-257 melanoma 104% | M14 melanoma 93.6%

O=[N+]([O-])c1cc2c(cc1Br)C1C(C3C2C(Cl)(Cl)C(Cl)=C(Cl)C3(Cl)Cl)C(Cl)(Cl)C(Cl)=C(Cl)C1(Cl)Cl (stereo not given)
inactive: DU-145 prostate 108% | K-562 leukemia 105% | MALME-3M melanoma 80.8% | MDA-MB-231 breast 108% | RXF 393 renal 96.9% | SF-268 CNS 102% | SF-295 CNS 95.8% | SF-539 CNS 94.9% | UACC-257 melanoma 92.9% | M14 melanoma 90.6%

COc1ccc(-n2ncc3c4nc(OC)c(S(=O)(=O)c5ccccc5)cc4ccc32)cc1
inactive: DU-145 prostate 73% | K-562 leukemia 119% | MALME-3M melanoma 56.9% | MDA-MB-231 breast 75.6% | RXF 393 renal 35.1% | SF-268 CNS 50.9% | SF-295 CNS 84% | SF-539 CNS 30.7% | UACC-257 melanoma 76.9% | M14 melanoma 85%

CCN(CC)c1ccc(/C=C(\C#N)c2cc3ccccc3[nH]2)cc1
inactive: DU-145 prostate 74.1% | K-562 leukemia 14.2% | MALME-3M melanoma 71.7% | MDA-MB-231 breast 48.6% | RXF 393 renal 94% | SF-268 CNS 71.8% | SF-295 CNS 46.9% | SF-539 CNS 58.3% | UACC-257 melanoma 81.5% | M14 melanoma 29.6%

C[C@H]1C(=O)C23CCC1C[C@@]21O[C@@H]2C(C)(C)C=CC(=O)C23COC1=O
inactive: DU-145 prostate 104% | K-562 leukemia 104% | MALME-3M melanoma 110% | MDA-MB-231 breast 118% | RXF 393 renal 108% | SF-268 CNS 104% | SF-295 CNS 110% | SF-539 CNS 111% | UACC-257 melanoma 98.7% | M14 melanoma 102%

CN1CCc2c(Sc3ccc(C(=O)NO)cc3)c3ccccc3n2C1
active: MDA-MB-231 breast 8.01%
inactive: DU-145 prostate 36.8% | K-562 leukemia 28.2% | MALME-3M melanoma 42.4% | RXF 393 renal 52.5% | SF-268 CNS 35.9% | SF-295 CNS 40.6% | SF-539 CNS 17.1% | UACC-257 melanoma 14.1% | M14 melanoma 38.1%

Cc1nc2cc(Nc3nc(Nc4ccc(F)cc4)nc(-c4ccc(Cl)cc4)n3)ccc2n1Cc1ccccc1
inactive: DU-145 prostate 81.4% | K-562 leukemia 33.6% | MALME-3M melanoma 72.5% | MDA-MB-231 breast 66% | RXF 393 renal 68.5% | SF-268 CNS 54.9% | SF-295 CNS 90.4% | SF-539 CNS 92.6% | UACC-257 melanoma 68.9% | M14 melanoma 58.3%

Reference: PubChem BioAssay (NCI)
